# BAZ2B block – blocks human BAZ2B | Potency, µM (highest dose often 114 µM), for inactives: top-dose activity change, negative = inhibition, most hits filed as inhibitors | AlphaScreen BAZ2B-H3K14Ac peptide displacement | hit rate 4.4% among 360,000; further: potency means the concentration at half of the fitted maximal effect; on the % scale 0 is the no-effect control and ±100 the full control effect; nearly all actives have a fitted effect of over 60% in size
#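 Inhibition is scored as reduced AlphaScreen emission. The BAZ2B/b-H3(5-23)K14Ac complex (50 nM each) in PBS pH 7.4, 0.01% Tween-20 meets compound (up to 110 uM) for 30 min at RT before bead addition.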
# JMJD2A Tudor inh – blocks the human JMJD2A Tudor domain; O75164; AlphaScreen JMJD2A-Tudor / H3K4me3 peptide binding; Potency, µM (titrated, usually from 114 µM), without a hit: at the top dose activity change, negative = inhibition, hits mostly inhibitors; hit rate 4.4% among 390,000; AID 504339; further: potency means the concentration at half of the fitted maximal effect; on the % scale 0 is the no-effect control and ±100 the full control effect; nearly all actives have a fitted effect of over 50% in size
# G9a inh – inhibitors of human histone lysine methyltransferase G9a | Q96KQ7 | G9a H3K9 monomethylation, AlphaScreen, 2 h | Potency, µM (highest dose often 102 µM), for inactives: at the highest dose activity, negative = inhibition, hits mostly inhibitors | hit rate 8.8% among 350,000; further: potency means the concentration at half of the fitted maximal effect; on the % scale 0 is the no-effect control and ±100 the full control effect; nearly all actives have a fitted effect of over 75% in size
#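 G9a (20 nM) was preincubated 15 min with compound, then reacted 2 h at room temperature with 500 nM biotin-H3K9 peptide and 20 µM SAM. Monomethyl-H3K9 detected by AlphaScreen using anti-H3K9me1 antibody.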
# PI5P4Ka inh – inhibitors of human PI5P4K alpha; PI5P4Kalpha enzyme, ADP-Glo luminescence, 60 min; stronger effect = lower value; hit rate 1.2% among 330,000; P48426; max response, %; active means max response of -50% or lower; inconclusive means between -30% and -50%; inactive means -30% or higher; further: value at the top dose of about 77 µM; on the % scale 0 is the no-effect control and ±100 the full control effect
#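 Single end-point luminescence (ADP-Glo) quantified ADP from PI5P4Kalpha turnover; ATP 5 microM final, 1 h at RT, 0.1% CHAPS and 0.28 mM EGTA in HEPES pH 7.4.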
# PLK1 PBD block – blocks phosphopeptide binding to human PLK1 polo-box domain; P53350; Plk1 PBD binding of FITC phosphopeptide, fluorescence polarization; Potency, µM, for the others: max response, negative = inhibition, actives largely listed as inhibitors; hit rate 2.8% among 360,000; AID 720504; further: potency means the concentration at half of the fitted maximal effect; series mostly up to about 57 µM; on the % scale 0 is the no-effect control and ±100 the full control effect; nearly all actives have a fitted effect of over 65% in size
# HP1b binding inh – inhibitors of HP1-beta chromodomain binding to methylated histone tails; AlphaScreen HP1-beta / biotin-H3K9me3 peptide binding; Potency, µM (doses to about 114 µM), for the others: at the top dose activity change, negative = inhibition, most hits filed as inhibitors; P83916; hit rate 0.56% among 390,000; further: potency means the concentration at half of the fitted maximal effect; nearly all actives have a fitted effect of over 70% in size
#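 AlphaScreen: HP1-beta (50 nM) preformed 30 min with biotin-H3(1-18)K9me3 peptide (50 nM) in PBS pH 7.4, 0.01% Tween-20. Compound added for 30 min at RT, then streptavidin donor/nickel chelate acceptor beads (10 ug/mL) for 30 min.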
# The depositor's hits bear a star; ? = inconclusive; . = no result given; [ ] = dose if it differs, or a comment. Sampled rows, rich in hits. Any-hit rate of the full collection: about 12%. Unless noted, the call rests on the fitted dose curve; in most records, active means well fitted curve in the direction sought with a large enough effect; inconclusive means small, poorly fitted or top-dose-only effect, or another doubt; inactive means no such curve, though single readings can be large; an effect the other way counts as inactive or inconclusive.
SMILES,BAZ2B block,JMJD2A Tudor inh,G9a inh,PI5P4Ka inh,PLK1 PBD block,HP1b binding inh
CC(C)CC(N)c1csc(NC(=O)Nc2ccccc2C(C)(C)C)n1 (stereo not drawn),.,.,.,1,-14%,.
CC1(c2nnnn2-c2ccc3c(c2)OCCO3)CCC(=O)N1CCc1ccc(O)cc1 (stereo not drawn),.,.,.,-5,-10%,.
O=C(N/N=C/c1ccc2c(c1)OCO2)c1sc2cc(Cl)ccc2c1Cl,?,89µM*,1%[59 µM],?,-1%,103%
CCC(=O)N1c2ccccc2NC2=C(C(=O)CCC2)C1c1ccc(N(C)C)cc1 (stereo not drawn),-5%,-19%,50µM*,9,-4%,40%
Cc1cccc2sc(NC(=O)c3cccc(S(=O)(=O)N4CCc5ccccc54)c3)nc12,-2%,-27%,11%[59 µM],0,-2%,13%
O=C1C(Cl)=C(Nc2ccccc2O)C(=O)N1CCc1ccccc1,32µM*,50µM*,3.2µM*,-9,4.2µM*,?
COC(=O)c1cc(=O)n(Cc2ccc(OC)c(OC)c2)c(=Nc2ccc(F)cc2)s1,15%,?,?,0,-8%,-11%
O=C(CSc1ncc(-c2ccccc2)n1CC1CCCO1)N1CCCCC1 (stereo not drawn),19%,-3%,-33%,5,-5%,28%
CC[N+]1(C)CCC(O)(/C=C/c2ccccc2)C(C(=O)/C=C/c2ccccc2)C1 (stereo not drawn),.,40µM*,.,0,?,71µM*
CC(=O)NC1=NN(C(C)=O)C2(S1)C(=O)N(C(C)=O)c1ccc(C)cc12 (stereo not drawn),-7%,?,-7%[59 µM],-13,27µM*,-16%
COCc1nnc(NC(=O)CSc2ccccc2)s1,6%,1%,1%,1,-12%,41%
Cc1cc(=O)[nH]c(SCC(=O)Nc2ncc(S(=O)(=O)c3ccc([N+](=O)[O-])cc3)s2)n1,-13%,-25%,45µM*,-16,-27%,?
Cc1ccc(C(=O)c2ccc([N+](=O)[O-])cc2)cc1,?,-35%,?,.,0%,-10%
Cc1ccc(CNC(=O)C23CN(Cc4ccccc4)CC2C(c2cccc([N+](=O)[O-])c2)=NO3)cc1 (stereo not drawn),-5%,?,?,1,-13%,-3%
CCOc1ccccc1NC(=O)c1ccc2c(Cl)c3c(nc2c1)CCC3,-10%,-12%,-12%[59 µM],.,.,26%
O=Cc1ccc(OC(=O)CCCCC(=O)Oc2ccc(C=O)cc2)cc1,-5%,7%,-25%[2.33 µM],-2,-9%,17%
O=c1c2c([nH]c3ccc(Br)cc13)CCCC2,-5%,-12%,?,-11,-3%,21%
N#Cc1nc(-c2ccccc2)oc1NCc1ccco1,50µM*,-29%,?,0,-1%,16%
COc1ccc(C2/C=C\CC(NC(=O)OCC3c4ccccc4-c4ccccc43)CC(=O)N2Cc2ccccc2F)cc1 (stereo not drawn),.,?,29%[59 µM],?,30µM*,-12%
O=C(Nc1cccc2ncccc12)c1ccc(Cl)cc1,11µM*,3.2µM*,7.1µM*,2,-13%,?
COc1ccc(OC)c(-n2c(C)cc(C=O)c2C)c1,-37%,-18%,-29%,-11,-4%,18%
CCC(=O)Nc1ccc(O)cc1,.,.,-6%[12.7 µM],.,.,.
Brc1c(CSc2nncn2-c2ccccc2)nc2ncccn12,-36%,-2%,56µM*,-3,-6%,15%
Cc1nc(CCNC(=O)CC2C(=O)NCCN2Cc2ccc(F)cc2)sc1C (stereo not drawn),-2%,-16%,56µM*,2,-16%,25%
CCCCN1C(=O)C(O)=C(C(C)=O)C1c1ccccc1 (stereo not drawn),?,-27%,50µM*,-7,-10%,7%
CCc1nnc(NC(=O)c2cccc(OC)c2)s1,-3%,-14%,-3%[59 µM],-7,1%,41%
COc1cccc(C(=O)NCCc2csc3nc(-c4ccccc4F)nn23)c1OC,1%,-10%,1%[59 µM],.,.,26%[57 µM]
